From PubChem BioAssay AID1159580 (chemical genetic matrix, 2015)
Among all 5,500 compounds or so, about 2,000 (36%) were called active. About 18% were inconclusive and are not listed. The list shows a part of the results. Values without a mark were called inactive. Rule as the data show it: active = normalized growth mostly below about 0.91 (no sharp cut-off); inconclusive = no clear call, values can overlap the other calls; inactive = mostly above about 0.92.

Experiment: chemical genetic growth profiling, strain panel (AID 1159580);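 also: tested at 20 µM; growth read once vehicle control cultures reached saturation at 30 °C; 1 = growth at the plate median or of vehicle wells; lower values mean less growth of the strain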
Conditions: S. cerevisiae deletion strains, growth OD

With `N#CC(C#N)=NNc1cc(C(F)(F)F)ccc1OCC(F)(F)F` as the molecule, how does the normalized growth (locus YAR019C, strain CDC15, active compounds read low) read?
The normalized growth was 0.913.

What about the normalized growth (locus YBL105C, strain PKC1, active compounds read low) of the same molecule?
Its normalized growth is 0.927.

And the normalized growth (locus YBR135W, strain CKS1, active compounds read low)?
The normalized growth was 0.917.

What about the normalized growth (locus YBR136W, strain MEC1, active compounds read low) of the same molecule?
Its normalized growth is 0.894.

What about the normalized growth (locus YBR160W, strain CDC28, active compounds read low) of the same molecule?
The normalized growth was 0.906.

What about the normalized growth (locus YDL017W, strain CDC7, active compounds read low) of the same molecule?
Its normalized growth is 0.953.

What about the normalized growth (locus YDL028C, strain MPS1, active compounds read low) of the same molecule?
Its normalized growth is 0.917.

What about the normalized growth (locus YDL101C, strain DUN1, active compounds read low) of the same molecule?
The normalized growth was 0.911.

And the normalized growth (locus YDL108W, strain KIN28, active compounds read low)?
Its normalized growth is 0.911.

And the normalized growth (locus YDL132W, strain cdc53, active compounds read low)?
The normalized growth was 0.891 (active).

And the normalized growth (locus YDL214C, strain PRR2, active compounds read low)?
The normalized growth was 0.611 (active).

What about the normalized growth (locus YDR052C, strain DBF4, active compounds read low) of the same molecule?
The normalized growth was 0.913.

What about the normalized growth (locus YDR054C, strain cdc34, active compounds read low) of the same molecule?
Its normalized growth is 0.893.

And the normalized growth (locus YDR226W, strain ADK1, active compounds read low)?
Its normalized growth is 0.891 (active).

What about the normalized growth (locus YDR477W, strain SNF1, active compounds read low) of the same molecule?
The normalized growth was 0.572 (active).

And the normalized growth (locus YER123W, strain YCK3, active compounds read low)?
Its normalized growth is 0.398 (active).

What about the normalized growth (locus YER133W, strain GLC7, active compounds read low) of the same molecule?
The normalized growth was 0.459 (active).

What about the normalized growth (locus YFL009W, strain cdc4, active compounds read low) of the same molecule?
The normalized growth was 0.919.

What about the normalized growth (locus YFL029C, strain CAK1, active compounds read low) of the same molecule?
Its normalized growth is 0.921.

What about the normalized growth (locus YFR003C, strain YPI1, active compounds read low) of the same molecule?
The normalized growth was 0.975.

And the normalized growth (locus YFR019W, strain FAB1, active compounds read low)?
Its normalized growth is 0.691 (active).

And the normalized growth (locus YFR028C, strain CDC14, active compounds read low)?
Its normalized growth is 0.912.

What about the normalized growth (locus YGR040W, strain KSS1, active compounds read low) of the same molecule?
The normalized growth was 0.611 (active).

What about the normalized growth (locus YGR052W, strain FMP48, active compounds read low) of the same molecule?
The normalized growth was 0.428 (active).

What about the normalized growth (locus YGR092W, strain DBF2, active compounds read low) of the same molecule?
Its normalized growth is 0.818.

What about the normalized growth (locus YHR030C, strain SLT2, active compounds read low) of the same molecule?
Its normalized growth is 0.445 (active).

And the normalized growth (locus YHR079C, strain IRE1, active compounds read low)?
The normalized growth was 0.831.

And the normalized growth (locus YHR082C, strain KSP1, active compounds read low)?
Its normalized growth is 0.543 (active).

And the normalized growth (locus YHR205W, strain SCH9, active compounds read low)?
The normalized growth was 0.814.

What about the normalized growth (locus YIL147C, strain SLN1, active compounds read low) of the same molecule?
The normalized growth was 0.966.

What about the normalized growth (locus YJL095W, strain BCK1, active compounds read low) of the same molecule?
Its normalized growth is 0.533.

What about the normalized growth (locus YJL128C, strain PBS2, active compounds read low) of the same molecule?
Its normalized growth is 0.888.

And the normalized growth (locus YJL157C, strain FAR1, active compounds read low)?
Its normalized growth is 0.814.

And the normalized growth (locus YJR016C, strain ILV3, active compounds read low)?
Its normalized growth is 0.947.

And the normalized growth (locus YJR066W, strain TOR1 (second series), active compounds read low)?
Its normalized growth is 0.437 (active).

And the normalized growth (locus YJR066W, strain TOR1, active compounds read low)?
The normalized growth was 0.458 (active).

What about the normalized growth (locus YKL048C, strain ELM1, active compounds read low) of the same molecule?
The normalized growth was 0.88.

And the normalized growth (locus YKL067W, strain YNK1, active compounds read low)?
The normalized growth was 0.739.

And the normalized growth (locus YKL101W, strain HSL1, active compounds read low)?
Its normalized growth is 0.787.

What about the normalized growth (locus YKL193C, strain SDS22, active compounds read low) of the same molecule?
The normalized growth was 0.9.

And the normalized growth (locus YKL203C, strain TOR2, active compounds read low)?
Its normalized growth is 0.71 (active).

And the normalized growth (locus YLR113W, strain HOG1, active compounds read low)?
The normalized growth was 0.32 (active).

What about the normalized growth (locus YLR133W, strain CKI1, active compounds read low) of the same molecule?
The normalized growth was 0.868.

And the normalized growth (locus YLR403W, strain SFP1, active compounds read low)?
The normalized growth was 0.811.

And the normalized growth (locus YML070W, strain DAK1, active compounds read low)?
Its normalized growth is 0.623 (active).

And the normalized growth (locus YMR001C, strain CDC5, active compounds read low)?
Its normalized growth is 0.9.

And the normalized growth (locus YMR205C, strain PFK2 (second series), active compounds read low)?
The normalized growth was 0.889.

And the normalized growth (locus YMR277W, strain FCP1, active compounds read low)?
Its normalized growth is 0.871 (active).

What about the normalized growth (locus YNL006W, strain LST8, active compounds read low) of the same molecule?
Its normalized growth is 0.976.

And the normalized growth (locus YNL020C, strain ARK1, active compounds read low)?
The normalized growth was 0.917.

What about the normalized growth (locus YNL161W, strain CBK1, active compounds read low) of the same molecule?
The normalized growth was 0.899.

And the normalized growth (locus YNL183C, strain NPR1, active compounds read low)?
The normalized growth was 0.329 (active).

What about the normalized growth (locus YNL207W, strain RIO2, active compounds read low) of the same molecule?
The normalized growth was 0.923.

What about the normalized growth (locus YNL307C, strain MCK1 (second series), active compounds read low) of the same molecule?
The normalized growth was 0.734.

And the normalized growth (locus YOL078W, strain AVO1, active compounds read low)?
The normalized growth was 0.904.

And the normalized growth (locus YOL136C, strain PFK27, active compounds read low)?
Its normalized growth is 0.693.

What about the normalized growth (locus YOR061W, strain CKA2, active compounds read low) of the same molecule?
The normalized growth was 0.86.

What about the normalized growth (locus YOR119C, strain RIO1, active compounds read low) of the same molecule?
Its normalized growth is 0.45 (active).

And the normalized growth (locus YOR231W, strain MKK1, active compounds read low)?
Its normalized growth is 0.782.

And the normalized growth (locus YOR329C, strain SCD5, active compounds read low)?
Its normalized growth is 0.978.

What about the normalized growth (locus YPL031C, strain PHO85, active compounds read low) of the same molecule?
Its normalized growth is 0.703.

What about the normalized growth (locus YPL153C, strain RAD53, active compounds read low) of the same molecule?
Its normalized growth is 0.679.

And the normalized growth (locus YPL204W, strain HRR25, active compounds read low)?
The normalized growth was 0.688.

What about the normalized growth (locus YPL209C, strain IPL1, active compounds read low) of the same molecule?
Its normalized growth is 0.928.

What about the normalized growth (locus YPL256C, strain CLN2, active compounds read low) of the same molecule?
Its normalized growth is 0.33 (active).

And the normalized growth (locus YPR025C, strain CCL1, active compounds read low)?
Its normalized growth is 0.923.

And the normalized growth (locus YPR106W, strain ISR1, active compounds read low)?
The normalized growth was 0.932.

What about the normalized growth (locus YPR111W, strain DBF20, active compounds read low) of the same molecule?
The normalized growth was 0.895.

What about the normalized growth (strain NNK1, active compounds read low) of the same molecule?
The normalized growth was 0.957.

What about the normalized growth (strain TSCII, active compounds read low) of the same molecule?
Its normalized growth is 0.858 (active).
